# Data from PubChem BioAssay.
# Test: probe aNOTCH3 binding on compound microarray – biochemical, small-molecule microarray, 635/667 nm fluorescence, primary screen (AID 1120);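 further: probe is a biotin-tagged antibody raised against NOTCH3 rather than NOTCH3 protein; score merges spot fluorescence near 667 nm with spot signal to noise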
# Conditions: higher = more signal
row,Compound,composite z-score
1,CN1CCC(CCCO)=CC1C1CC1 (configuration not stated),-0.0918
2,NC(=O)NCC#Cc1ccc2c(c1)[C@]1(C(=O)N2)[C@H](C(=O)N2CCCCCCC2)[C@H]2C(=O)O[C@H](c3ccccc3)[C@H](c3ccccc3)N2[C@@H]1c1ccccc1OCCO,1.43
3,C=CCC(OC(C)=O)[C@@H]1[C@@H](N(Cc2cc3ccccc3o2)C(=O)c2ccc(C)cc2)c2cc(OCCCO)ccc2N1C(=O)c1ccc2ccccc2n1 (some centres not stated),-0.0984
4,CO[C@H]1COC(=O)[C@H](C)COC(=O)[C@H](Cc2ccccc2)NC(=O)CC=C[C@H]1C,0.62
5,C=CC[C@@]12N=C(c3ccc(OCCCO)cc3)O[C@@H]1c1ccccc1CN(Cc1ccccc1)C2=O,0.0242
6,CCCC[C@@H]1C[C@H]1[C@@H](NC(=O)c1cccs1)c1ccc(Cl)cc1,-0.201
7,CO[C@H]1COC(=O)[C@H](CCSC)NC(=O)CC=C[C@@H](C)COC(=O)[C@@H](OCc2ccccc2)C=C[C@@H]1C,-0.0914
8,O=C1c2ccccc2[C@@]2(Cc3ccccc3N(CC(F)(F)F)C2=O)[C@H](c2ccc(CO)cc2)N1C1CCCCC1,0.157
9,CC(C)(C)OC(=O)CC[C@@]1(C(=O)NCc2ccccc2)N=C(c2ccc(OCCCO)cc2)O[C@@H]1c1ccccc1,0.132
10,CC[C@H]1C2=C3C(CC[C@H]4C(OC)OC[C@](C)([C@@H]34)N(C(=O)OC(C)(C)C)C2)C(CO)C1CO (some centres not stated),0.619
11,CO[C@]12C=C(Br)[C@@H](C[C@@H]1c1ccccc1)[C@@]1(CO1)C2=O,0.0773
12,COCCOC(=O)N1C(=O)[C@@]2(c3cc(C#CC4=CCCCC4)ccc31)[C@H](C(=O)NC[C@H](O)c1ccccc1)[C@H]1C(=O)O[C@H](c3ccccc3)[C@H](c3ccccc3)N1[C@@H]2c1ccc(OCCO)cc1,0.0739
